Values joined by “and” are separate entries in the source; they are usually repeats but may differ in a detail not shown here. Equal entries are not always repeated. A number with no mark means an inactive call. Records with an inconclusive call do not appear. Active and inactive are the calls of the source. Unless noted, calls come from the whole dose curve; as a rule, active = well fitted curve in the direction sought with a large enough effect; inconclusive = small, poorly fitted or top-dose-only effect, or another doubt; inactive = no such curve, though single readings can be large; an effect the other way counts as inactive or inconclusive.

For experiment [1], the target named is Cytochrome P450 3A4 (Homo sapiens) (UniProt P08684). Briefly: qHTS Assay for Inhibitors and Substrates of Cytochrome P450 3A4 (AID 884). Note: series mostly up to about 57 µM; % is set by controls: 0 for no effect and ±100 for the full control effect; nearly all actives have a fitted effect of over 50% in size. The method in brief: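 Luminescent readout of luciferin produced by CYP3A4 (20 nM) dealkylation of Luciferin-PPXE, 25 uM (its KM). NADPH-driven reaction ran 60 min at RT after 10 min compound preincubation; data scaled to 57 uM ketoconazole as 100% inhibition.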

Experiment [2] in a line: Cell Viability - LYMP2-001 (AID 921).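 Note: series mostly up to about 92 µM; 0% = DMSO only and full inhibition = tetraoctylammonium bromide control wells; nearly all actives have a fitted effect of over 70% in size.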 The method in brief:
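Steps: seed 2500 lymphoblastoid cells/well; 5 hr, 37 C; add compound; 24 hr, 37 C; CellTiter-Glo reagent, 30 min room temperature; read luminescence. Concentration-response modeled by Hill equation for AC50.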

A short description of experiment [3]: MultiTox-Fluor Cytotoxicity Assay - LYMP1-001 - Live Cells (AID 947).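 Note: 0% = DMSO only and full inhibition = tetraoctylammonium bromide control.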
Experiment [4] in a line: Cell Viability - LYMP2-010 (AID 981).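 Note: cells exposed to compound for 24 hours at 37 °C; % is set by controls: 0 for no effect and ±100 for the full control effect; nearly all actives have a fitted effect of over 55% in size.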 The method in brief: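 qHTS cytotoxicity, 1536-well: 2500 cells/well, 5 hr settle, 24 hr compound at 37 C, CellTiter-Glo 30 min RT, luminescence read. Decrease in ATP = toxicity; AC50 via standard Hill equation. Positive control tetraoctylammonium bromide.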
Experiment [5] can be described thus: Cell Viability - LYMP2-012 (AID 982).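 Note: cellular ATP by luciferase luminescence where a drop means cytotoxicity; cells exposed to compound for one day before reading; 0% = DMSO only and full loss = 92 µM tetraoctylammonium bromide; nearly all actives have a fitted effect of over 55% in size.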
Experiment [6] is described as follows: Cell Viability - LYMP2-016 (AID 984).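 Note: cells exposed to compound for 24 hours at 37 °C; % is set by controls: 0 for no effect and ±100 for the full control effect; nearly all actives have a fitted effect of over 55% in size.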 The method in brief:
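Cells were seeded at 2500 per well and rested 5 hr before a 24 hr compound exposure at 37 C. Viability was then gauged as cellular ATP by luciferase luminescence, with AC50 values fitted to the Hill equation.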

The nature of experiment [7]: Cell Viability - LYMP2-024 (AID 988).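 Note: plate controls were DMSO only for no effect and 92 µM tetraoctylammonium bromide for full effect; nearly all actives have a fitted effect of over 60% in size.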 The method, boiled down:
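ATP-based luminescence (CellTiter-Glo, 30 min RT) after 24 h compound exposure at 37 C of 2500 lymphoblastoid cells/well; decrease in ATP taken as cytotoxicity. qHTS concentration-response fitted to standard Hill equation for AC50.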

Experiment [8] has as its target Estrogen receptor (Homo sapiens) (UniProt P03372). Briefly: qHTS assay for small molecule antagonists of estrogen receptor alpha signaling (AID 588513; active = well fitted curve in the direction sought with a large enough effect in the signal ratio, with a control signal flat, not every such curve was filed as active; the % refers to the signal ratio; note: % is set by controls: 0 for no effect and ±100 for the full control effect). The method, boiled down:
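Fluorescence from CCF4 substrate after 2 h at room temperature gave reporter activity; cells had been exposed to compound and 0.5nM 17-beta-estradiol for 18 h at 37 C. Hill-equation fitting yielded IC50 and maximal response.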
In general terms: In qHTS, concentration-response curves come from the screen itself.

For experiment [9] the target is unchanged. Put plainly: qHTS assay for small molecule agonists of estrogen receptor alpha signaling (AID 588514; calls by dose curve;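 note: 0% = vehicle only and 100% = reference agonist; nearly all actives have a fitted effect of over 70% in size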). The method, boiled down:
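Read-out: CCF4 fluorescence from a beta-lactamase reporter in ER-alpha-UAS-bla HEK 293 cells after 18 hrs of compound exposure at 37 C. Normalized to 20 nM 17-beta-estradiol (100%) and DMSO (0%).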

The target of experiment [10] is Glucocorticoid receptor (Homo sapiens) (UniProt P04150). Put plainly: qHTS assay for small molecule agonists of glucocorticoid receptor signaling (AID 588532; active = well fitted curve in the direction sought with a large enough effect in the signal ratio, with a control signal flat; the % refers to the signal ratio;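 note: 100% = dexamethasone at 0.1 µM and 0% = DMSO only wells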). Particulars: HeLa MMTV-bla, beta-lactamase ratio, agonist, 18 h; active compounds read high; percent of dexamethasone control, DMSO zero. The method in brief:
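MMTV-bla HeLa beta-lactamase reporter cells in 1% charcoal/dextran FBS medium, compounds up to 92 uM for 18 h at 37 C, CCF4 readout; normalized to 0.1 uM dexamethasone (100%), EC50 and efficacy from Hill fits.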

For experiment [11] the target is unchanged. Put plainly: qHTS assay for small molecule antagonists of glucocorticoid receptor signaling (AID 588533; active = well fitted inhibition curve with a large enough effect in the signal ratio, with a control signal flat, not every such curve was filed as active; the % refers to the signal ratio;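 note: cells stimulated with 2 nM dexamethasone as agonist; % is set by controls: 0 for no effect and ±100 for the full control effect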). The method, boiled down:
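Antagonist-mode qHTS: compound titrations added to GRE-bla HeLa cells, then dexamethasone 2 nM final; 18 h, 37 C. CCF4 FRET fluorescence normalized to dexamethasone and DMSO; IC50 from Hill fit.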

For experiment [12], the target named is Peroxisome proliferator-activated receptor gamma (Homo sapiens) (UniProt P37231). Briefly: qHTS assay for small molecule agonists of peroxisome proliferator-activated receptor gamma signaling (AID 588536; active = well fitted curve in the direction sought with a large enough effect in the signal ratio, with a control signal flat, not every such curve was filed as active; the % refers to the signal ratio;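 note: 0% = DMSO basal wells and 100% = rosiglitazone at 2 µM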). The method, boiled down:
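Using GeneBLAzer HEK293 cells, response was quantified by CCF4 fluorescence and normalized between basal DMSO (0%) and rosiglitazone 2 uM (100%); curves yielded half-maximal stimulation concentration and efficacy.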

Experiment [13] concerns the target Retinoic acid receptor RXR-alpha (Homo sapiens) (UniProt P19793). Briefly: qHTS assay for small molecule agonists of retinoid X receptor alpha signaling (AID 588544; calls by dose curve;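 note: 0% = DMSO basal wells and 100% = reference agonist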).
Experiment [14] has as its target Thyroid hormone receptor beta (Homo sapiens) (UniProt P10828). Briefly: qHTS assay for small molecule antagonists of thyroid hormone receptor beta signaling (AID 588547; active = well fitted inhibition curve with a large enough effect in the signal ratio, with a control signal flat, not every such curve was filed as active; the % refers to the signal ratio;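 note: cells stimulated with 0.4 nM T3 agonist during compound exposure; series mostly up to about 77 µM; % is set by controls: 0 for no effect and ±100 for the full control effect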). Particulars: TR-UAS-bla HEK293, beta-lactamase ratio, antagonist mode, 18 h. The method, boiled down: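 TR-UAS-bla GripTite HEK293 cells in 2% charcoal/dextran FBS medium; compounds 0.59 nM to 92 uM with T3 at 0.4nM final, 18 h at 37 C. Beta-lactamase read by CCF4 fluorescence (460/530 nm); Hill fits gave IC50 and efficacy.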

A short description of experiment [15]: qHTS assay for small molecule activators of the p53 signaling pathway (AID 651743; active = well fitted activation curve with a large enough effect in the signal ratio, not every such curve was filed as active; the % refers to the signal ratio; note: series mostly up to about 92 µM; % of control where 0% means no effect). Particulars: HCT-116 p53RE-bla, beta-lactamase FRET ratio, 16 h; activation: active compounds read high. The method, boiled down:
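Reporter: beta-lactamase driven by p53 response elements, stably integrated in HCT-116 cells. Cells seeded at 4,000/well, 5 h preincubation, compound (DMSO) 16 h at 37 C; B/G FRET substrate 2 h RT; fluorescence intensity read.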

The target in experiment [16] is Tumor necrosis factor (Homo sapiens) (UniProt P01375). Put plainly: qHTS assay to identify small molecules that stimulate Tumor Necrosis Factor-alpha (TNF-alpha) secretion (AID 651757; active = well fitted curve in the direction sought with a large enough effect in the signal ratio; the % refers to the signal ratio; note: 0% is about no effect). The method, boiled down: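 THP-1 cells, 3000/well; compound 17 hrs, 37 C; add cryptate/XL665 anti-TNF-alpha antibody pair; 3 hr RT; TR-FRET (HTRF) read of secreted TNF-alpha. Quantitative HTS format.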

The nature of experiment [17]: qHTS assay for environmental chemicals that activate the Aryl hydrocarbon Receptor (AhR) signaling pathway (AID 651777). For activation: % of control where 0% means no effect. Note: nearly all actives have a fitted effect of over 15% in size. Note: potency is the fitted concentration of half-maximal effect. Particulars: 1A2-DRE human hepatoma cells, luciferase, 24 h; activation: active compounds read high. The method in brief: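 Following a 24 hr incubation with test chemicals at 37 C and 5% CO2, 1A2-DRE human hepatoma cells received One-Glo reagent; after 30 min at room temperature, luciferase output reflected CYP1A2 induction via AhR.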

The target of experiment [18] is Nuclear receptor ROR-gamma (Homo sapiens) (UniProt P51449). Briefly: qHTS assay for small molecule antagonists of the retinoid-related orphan receptor gamma (ROR-gamma) signaling pathway (AID 651802).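 Note: CHO cells with doxycycline-induced ROR-gamma expression; luciferase reporter luminescence driven by ROR response element; series mostly up to about 92 µM; % is set by controls: 0 for no effect and ±100 for the full control effect; nearly all actives have a fitted effect of over 60% in size.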 The method in brief: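 Luciferase read-out: ONE-Glo luminescence after 30 min at room temperature, following 16hr doxycycline induction at 37C, 5% CO2 of CHO cells with TET-inducible ROR and RORE-LUC reporter; decreased luminescence = reduced reporter activity.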

A short description of experiment [19]: qHTS assay for small molecule antagonists of the retinoid-related orphan receptor gamma (ROR-gamma) signaling pathway - cell viability counter screen (AID 720652; active = well fitted curve in the direction sought with a large enough effect in the repeat runs; an effect the other way counts as inactive or inconclusive;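 note: CHO reporter cells with doxycycline-induced ROR-gamma expression; series mostly up to about 92 µM; compound exposure lasted 16 hr before ATP read; % is set by controls: 0 for no effect and ±100 for the full control effect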). The method, boiled down:
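CHO RORE-LUC/TET-ROR line, 1,000 cells/well, 37 C 5% CO2 5 hr; cpd or DMSO + doxycycline induction, 16 hr. CellTiter-Glo, 30 min RT, luminescence = ATP content.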

Experiment [20] addresses Nuclear receptor subfamily 1 group I member 2 (Rattus norvegicus) (UniProt Q9R1A7). Briefly: qHTS assay for small molecule activators of the rat pregnane X receptor (rPXR) signaling pathway (AID 651751; call rule not given here; note: 0% is about no effect). Particulars: rPXR reporter cells, luciferase (One-Glo), 24 h.

Glucocorticoid receptor (Homo sapiens), sequence (P04150 whole entry, looked up): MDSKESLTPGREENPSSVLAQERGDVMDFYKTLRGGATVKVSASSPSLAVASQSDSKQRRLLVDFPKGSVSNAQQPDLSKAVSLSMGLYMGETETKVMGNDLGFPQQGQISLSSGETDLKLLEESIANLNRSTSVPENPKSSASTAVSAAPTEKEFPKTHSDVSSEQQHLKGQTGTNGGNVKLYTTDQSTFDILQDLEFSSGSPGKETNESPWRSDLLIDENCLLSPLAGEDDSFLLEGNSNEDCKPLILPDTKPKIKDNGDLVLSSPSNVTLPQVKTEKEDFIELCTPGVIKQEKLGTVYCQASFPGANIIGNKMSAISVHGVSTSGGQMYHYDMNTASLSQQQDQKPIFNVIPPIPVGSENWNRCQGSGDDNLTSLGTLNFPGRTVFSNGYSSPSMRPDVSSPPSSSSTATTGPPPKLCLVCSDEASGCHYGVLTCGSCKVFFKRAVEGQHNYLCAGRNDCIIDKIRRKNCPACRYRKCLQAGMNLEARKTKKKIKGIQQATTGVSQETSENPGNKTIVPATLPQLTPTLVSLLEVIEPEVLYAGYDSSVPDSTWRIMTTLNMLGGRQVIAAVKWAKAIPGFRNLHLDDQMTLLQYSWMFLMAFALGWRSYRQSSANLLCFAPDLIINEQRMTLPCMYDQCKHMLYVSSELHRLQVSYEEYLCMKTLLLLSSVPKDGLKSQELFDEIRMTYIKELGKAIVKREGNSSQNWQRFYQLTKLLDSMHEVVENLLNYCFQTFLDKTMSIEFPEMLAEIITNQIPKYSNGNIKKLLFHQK
Nuclear receptor ROR-gamma (Homo sapiens), sequence (P51449 whole entry, looked up): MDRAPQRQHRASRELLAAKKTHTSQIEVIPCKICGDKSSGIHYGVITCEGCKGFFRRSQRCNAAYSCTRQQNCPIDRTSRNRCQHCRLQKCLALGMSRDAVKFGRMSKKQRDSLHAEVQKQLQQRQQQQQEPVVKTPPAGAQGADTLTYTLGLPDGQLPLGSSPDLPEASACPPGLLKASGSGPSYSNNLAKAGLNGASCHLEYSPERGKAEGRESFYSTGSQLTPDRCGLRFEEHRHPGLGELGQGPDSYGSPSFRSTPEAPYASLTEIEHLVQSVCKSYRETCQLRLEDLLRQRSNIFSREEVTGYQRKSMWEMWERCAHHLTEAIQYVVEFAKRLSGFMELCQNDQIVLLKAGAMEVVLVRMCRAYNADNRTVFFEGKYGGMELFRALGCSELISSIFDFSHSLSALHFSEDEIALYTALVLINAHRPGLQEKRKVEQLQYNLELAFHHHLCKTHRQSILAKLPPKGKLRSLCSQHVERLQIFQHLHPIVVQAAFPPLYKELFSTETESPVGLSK
Tumor necrosis factor (Homo sapiens), sequence (P01375 whole entry, looked up): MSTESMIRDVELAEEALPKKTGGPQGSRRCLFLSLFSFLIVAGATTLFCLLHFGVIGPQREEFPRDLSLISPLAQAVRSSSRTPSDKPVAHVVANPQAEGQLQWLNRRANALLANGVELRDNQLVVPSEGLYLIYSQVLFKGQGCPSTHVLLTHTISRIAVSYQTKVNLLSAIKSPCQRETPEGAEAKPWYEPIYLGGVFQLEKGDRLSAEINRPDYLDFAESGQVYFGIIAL
Peroxisome proliferator-activated receptor gamma (Homo sapiens), sequence (P37231 whole entry, looked up): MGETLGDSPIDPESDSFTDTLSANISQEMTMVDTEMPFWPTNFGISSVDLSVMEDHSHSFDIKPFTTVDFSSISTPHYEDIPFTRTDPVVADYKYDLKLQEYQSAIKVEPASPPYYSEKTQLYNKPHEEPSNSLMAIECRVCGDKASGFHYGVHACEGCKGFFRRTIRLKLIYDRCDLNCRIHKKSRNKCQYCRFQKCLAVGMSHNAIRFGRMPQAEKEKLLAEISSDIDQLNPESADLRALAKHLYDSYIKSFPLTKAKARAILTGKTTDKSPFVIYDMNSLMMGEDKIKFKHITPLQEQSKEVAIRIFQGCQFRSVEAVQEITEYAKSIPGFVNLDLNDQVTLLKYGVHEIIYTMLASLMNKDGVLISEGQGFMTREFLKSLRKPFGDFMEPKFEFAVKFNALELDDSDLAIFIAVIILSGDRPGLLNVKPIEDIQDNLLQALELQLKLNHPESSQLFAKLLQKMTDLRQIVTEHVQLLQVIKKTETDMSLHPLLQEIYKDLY
Thyroid hormone receptor beta (Homo sapiens), sequence (P10828 whole entry, looked up): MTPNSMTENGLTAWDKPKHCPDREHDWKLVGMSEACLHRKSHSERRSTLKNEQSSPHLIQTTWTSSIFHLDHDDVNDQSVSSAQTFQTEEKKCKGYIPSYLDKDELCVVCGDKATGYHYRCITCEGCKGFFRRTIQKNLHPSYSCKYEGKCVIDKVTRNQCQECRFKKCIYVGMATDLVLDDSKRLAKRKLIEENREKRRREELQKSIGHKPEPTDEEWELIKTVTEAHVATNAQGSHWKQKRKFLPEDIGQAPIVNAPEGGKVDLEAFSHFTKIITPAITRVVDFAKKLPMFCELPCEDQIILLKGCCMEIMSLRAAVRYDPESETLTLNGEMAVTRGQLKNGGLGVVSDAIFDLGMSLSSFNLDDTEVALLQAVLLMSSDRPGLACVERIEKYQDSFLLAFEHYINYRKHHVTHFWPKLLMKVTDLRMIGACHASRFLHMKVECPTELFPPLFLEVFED
Nuclear receptor subfamily 1 group I member 2 (Rattus norvegicus), sequence (Q9R1A7 whole entry, looked up): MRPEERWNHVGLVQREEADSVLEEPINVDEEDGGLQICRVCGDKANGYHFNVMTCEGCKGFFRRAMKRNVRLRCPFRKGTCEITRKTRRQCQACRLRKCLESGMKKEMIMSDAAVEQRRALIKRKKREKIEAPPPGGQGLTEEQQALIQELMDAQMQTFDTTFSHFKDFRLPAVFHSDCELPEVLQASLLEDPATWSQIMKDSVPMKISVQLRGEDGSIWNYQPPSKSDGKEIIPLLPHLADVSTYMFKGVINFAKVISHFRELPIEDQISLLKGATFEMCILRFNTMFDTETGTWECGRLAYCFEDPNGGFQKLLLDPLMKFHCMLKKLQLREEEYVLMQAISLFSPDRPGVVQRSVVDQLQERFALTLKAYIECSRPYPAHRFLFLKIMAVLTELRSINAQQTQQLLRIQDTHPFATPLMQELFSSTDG
Estrogen receptor (Homo sapiens), sequence (P03372 whole entry, looked up): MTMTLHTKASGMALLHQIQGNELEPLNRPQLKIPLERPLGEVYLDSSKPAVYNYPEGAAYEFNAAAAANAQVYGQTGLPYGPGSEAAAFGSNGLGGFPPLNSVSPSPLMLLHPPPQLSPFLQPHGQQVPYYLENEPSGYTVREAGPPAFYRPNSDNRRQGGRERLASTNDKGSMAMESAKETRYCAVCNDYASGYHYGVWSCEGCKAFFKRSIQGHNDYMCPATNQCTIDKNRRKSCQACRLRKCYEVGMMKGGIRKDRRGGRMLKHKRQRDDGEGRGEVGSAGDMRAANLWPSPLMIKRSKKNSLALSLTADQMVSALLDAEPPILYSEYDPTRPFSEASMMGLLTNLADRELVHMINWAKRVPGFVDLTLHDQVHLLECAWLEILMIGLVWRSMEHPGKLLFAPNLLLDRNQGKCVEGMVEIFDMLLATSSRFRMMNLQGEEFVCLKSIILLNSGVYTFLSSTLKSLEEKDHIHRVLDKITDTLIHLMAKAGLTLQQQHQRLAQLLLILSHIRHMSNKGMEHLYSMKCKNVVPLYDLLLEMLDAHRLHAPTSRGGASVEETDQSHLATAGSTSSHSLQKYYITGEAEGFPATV
Cytochrome P450 3A4 (Homo sapiens), sequence (P08684 whole entry, looked up): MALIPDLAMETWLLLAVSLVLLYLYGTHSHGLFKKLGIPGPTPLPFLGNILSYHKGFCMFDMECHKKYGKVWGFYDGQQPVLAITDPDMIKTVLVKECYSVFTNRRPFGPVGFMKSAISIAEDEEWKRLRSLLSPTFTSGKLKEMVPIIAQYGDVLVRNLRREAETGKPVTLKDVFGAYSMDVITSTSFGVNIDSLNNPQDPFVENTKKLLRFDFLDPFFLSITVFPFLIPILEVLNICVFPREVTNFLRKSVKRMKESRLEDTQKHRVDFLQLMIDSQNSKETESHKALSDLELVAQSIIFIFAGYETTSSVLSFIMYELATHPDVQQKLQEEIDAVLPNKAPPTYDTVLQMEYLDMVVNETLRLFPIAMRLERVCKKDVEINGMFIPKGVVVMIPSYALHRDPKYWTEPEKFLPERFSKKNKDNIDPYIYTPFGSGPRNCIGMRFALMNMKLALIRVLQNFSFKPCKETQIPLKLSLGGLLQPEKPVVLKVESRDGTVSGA
Retinoic acid receptor RXR-alpha (Homo sapiens), sequence (P19793 whole entry, looked up): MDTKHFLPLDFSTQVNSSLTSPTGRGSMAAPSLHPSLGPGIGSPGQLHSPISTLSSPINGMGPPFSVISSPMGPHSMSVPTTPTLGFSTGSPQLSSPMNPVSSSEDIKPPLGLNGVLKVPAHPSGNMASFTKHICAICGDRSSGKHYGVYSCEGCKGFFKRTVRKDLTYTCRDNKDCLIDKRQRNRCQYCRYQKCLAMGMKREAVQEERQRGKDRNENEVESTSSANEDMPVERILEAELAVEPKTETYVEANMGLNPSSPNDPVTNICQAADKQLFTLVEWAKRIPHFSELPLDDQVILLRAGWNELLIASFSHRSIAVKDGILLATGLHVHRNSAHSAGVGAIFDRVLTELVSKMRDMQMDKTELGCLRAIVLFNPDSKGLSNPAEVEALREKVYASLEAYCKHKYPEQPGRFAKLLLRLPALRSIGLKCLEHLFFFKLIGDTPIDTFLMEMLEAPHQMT

Take `O=NN(c1ccccc1)c1ccccc1`: the Potency result in experiment [1], in experiment [2], in experiment [3], in experiment [4], in experiment [5] and in [6] was “inactive” in each case. For the same compound, the Potency entry in experiment [7], in [8], in [9], in experiment [11], in experiment [13] and in [18] was “inactive” each time. The Potency entry in [19] is “inactive”. Further, the activation is -1.26% and -2.24% in experiment [10]; -0.087% and -2.72% in experiment [15]; 0.195% and 0.974% in [17]. Moreover, the result in experiment [12] and in [16] was inactive. Moreover, the activity change % (negative = inhibition) in [14] is -20.2% and 4.93%. In experiment [20], the max response was 2.63% and 4.55%.
On to `COc1ccc(N)cc1`, for which the Potency result in experiment [1], in experiment [2], in [3], in experiment [4], in experiment [5] and in experiment [6] was “inactive” throughout. Moreover, the Potency entry in experiment [7], in experiment [11], in experiment [13], in experiment [18] and in experiment [19] was “inactive” in each case. The activation was -7.51% and 3.18% in experiment [10]; -2.17% and -1.84% in experiment [15]; 1.03% and 6.89% in experiment [17]. The call in [12] and in [16] was inactive. Besides, the activity change % (negative = inhibition) in [14] is 8.16% and -11.7%.
With `ClC(Cl)=C(Cl)C(Cl)=C(Cl)Cl`, the Potency entry in [1], in experiment [3], in experiment [8], in experiment [9], in experiment [11] and in experiment [13] was “inactive” in each case. Further, the Potency result in experiment [18] and in [19] was “inactive” in each case. The activation was -16.2% in experiment [10]; -0.54% and -2.12% in [17]. Further, the call in [12] and in experiment [16] was inactive. The activity change % (negative = inhibition) in experiment [14] is -2.4%. Further, the max response in experiment [20] is 2.24% and -2.02%.
Take `CCCCCCCC(=O)Cl`: the Potency entry in [1], in experiment [2], in [3], in experiment [4], in experiment [5] and in experiment [6] was “inactive” each time. For the same compound, the Potency result in experiment [7], in experiment [8], in experiment [9], in experiment [11], in [13] and in [18] was “inactive” each time. Besides, the Potency entry in experiment [19] is “inactive”. Moreover, the results for the activation in [10], in experiment [15] and in experiment [17] were 5.97%, -1.82% and -0.601%, respectively. The compound was called inactive in [12] and in experiment [16]. For the same compound, the activity change % (negative = inhibition) in experiment [14] is 11.9%. Further, in experiment [20], the max response is 5.82%.
Consider `S=C=Nc1cccc2ccccc12`, for which the Potency result in [2], in experiment [3], in experiment [4], in experiment [5], in experiment [6] and in experiment [7] was “inactive” in each case. Moreover, the Potency result in [8], in experiment [9], in experiment [11], in [13], in experiment [18] and in experiment [19] was “inactive” each time. Moreover, the activation is 2.48% in experiment [10] and 3.44% in experiment [15]. For the same compound, the outcome in experiment [12] and in experiment [16] was inactive. In addition, the activity change % (negative = inhibition) in experiment [14] is -1.91%. In addition, the Potency in experiment [17] is 50.1 µM (active). The max response in experiment [20] is 5.78%.
Turning to `C=CC(C)=O`, the Potency entry in experiment [1], in experiment [2], in experiment [3], in experiment [4], in [5] and in [6] was “inactive” throughout. Further, the Potency result in [7], in experiment [8], in experiment [9], in [11], in experiment [13] and in experiment [18] was “inactive” in each case. Further, in experiment [19], the Potency entry was “inactive”. The activation in experiment [10] is -1.11%; in experiment [15], -2.21%; in experiment [17], 1.86%. For the same compound, the result in experiment [12] and in experiment [16] was inactive. For the same compound, in experiment [20], the max response is 1.84%.

Source of the values: PubChem BioAssay (NCATS).
